The full data set covers some 6,500 targets. This sample favours those with a hit. About 2% of all pairs of compound and target were hits.
Compound: COC(=O)C#Cc1ccccc1 [methyl 3-phenylpropiolate]
Experiment: log2 ratio of iodoacetamide-alkyne labeling of the cysteine site, DMSO over compound (competition); higher = stronger covalent engagement of the cysteine by the compound, active = 1 or more
Details: 500 µM; treatment time 1 h; system: HEK293T cell lysate
In short: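 The log2 competition ratio per cysteine is defined as mean reporter intensity in control channels over mean reporter intensity in compound channels. Lysate from HEK293T cells (2 mg/mL) received electrophile (500 µM) or vehicle for 1 h at ambient temperature, followed by iodoacetamide alkyne for 1 h. Samples were clicked to sCIP-TMT reagents, pooled, trypsin-digested overnight at 37 °C, streptavidin-enriched, acid-eluted and run on Orbitrap Eclipse LC-MS/MS with FAIMS, with quantification in FragPipe. Three replicates with duplicate channels were used, and any cysteine quantified in only one replicate was excluded.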

Sequence of UniProt P43246 (P43246 whole entry, looked up): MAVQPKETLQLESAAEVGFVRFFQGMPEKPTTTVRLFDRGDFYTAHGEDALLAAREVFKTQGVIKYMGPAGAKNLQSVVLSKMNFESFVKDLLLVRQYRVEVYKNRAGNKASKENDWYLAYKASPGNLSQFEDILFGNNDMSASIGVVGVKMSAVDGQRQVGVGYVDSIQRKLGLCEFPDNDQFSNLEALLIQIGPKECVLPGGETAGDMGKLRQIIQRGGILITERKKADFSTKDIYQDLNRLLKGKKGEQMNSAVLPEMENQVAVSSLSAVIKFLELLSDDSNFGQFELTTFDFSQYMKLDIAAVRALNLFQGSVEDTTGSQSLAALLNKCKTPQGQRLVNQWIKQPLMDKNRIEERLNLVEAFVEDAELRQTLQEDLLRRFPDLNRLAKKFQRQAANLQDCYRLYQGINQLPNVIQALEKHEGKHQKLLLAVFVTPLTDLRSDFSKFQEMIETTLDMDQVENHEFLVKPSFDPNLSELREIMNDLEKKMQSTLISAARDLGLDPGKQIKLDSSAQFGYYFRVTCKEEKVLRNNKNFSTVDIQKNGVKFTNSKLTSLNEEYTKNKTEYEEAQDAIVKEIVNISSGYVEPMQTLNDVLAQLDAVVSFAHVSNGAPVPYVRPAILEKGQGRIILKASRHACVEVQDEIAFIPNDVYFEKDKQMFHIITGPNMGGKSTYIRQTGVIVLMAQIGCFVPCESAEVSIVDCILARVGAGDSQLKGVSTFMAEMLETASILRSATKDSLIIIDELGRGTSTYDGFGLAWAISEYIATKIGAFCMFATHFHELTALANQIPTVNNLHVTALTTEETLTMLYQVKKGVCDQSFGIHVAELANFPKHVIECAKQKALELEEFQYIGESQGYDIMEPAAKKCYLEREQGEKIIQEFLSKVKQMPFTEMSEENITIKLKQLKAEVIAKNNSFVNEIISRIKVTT
Sequence of UniProt P13489 (P13489 whole entry, looked up): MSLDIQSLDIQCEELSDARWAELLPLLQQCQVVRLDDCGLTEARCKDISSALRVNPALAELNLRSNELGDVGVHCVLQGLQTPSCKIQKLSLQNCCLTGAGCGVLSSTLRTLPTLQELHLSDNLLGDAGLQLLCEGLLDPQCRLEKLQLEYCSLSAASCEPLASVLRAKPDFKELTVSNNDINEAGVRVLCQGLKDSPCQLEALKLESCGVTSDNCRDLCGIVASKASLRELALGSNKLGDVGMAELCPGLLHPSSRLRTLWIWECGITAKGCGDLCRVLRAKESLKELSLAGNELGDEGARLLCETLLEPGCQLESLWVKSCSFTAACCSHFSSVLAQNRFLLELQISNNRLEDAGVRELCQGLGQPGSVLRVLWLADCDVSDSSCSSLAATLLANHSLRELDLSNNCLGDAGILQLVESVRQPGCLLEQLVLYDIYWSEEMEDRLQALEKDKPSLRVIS
Sequence of UniProt P52597 (P52597 whole entry, looked up): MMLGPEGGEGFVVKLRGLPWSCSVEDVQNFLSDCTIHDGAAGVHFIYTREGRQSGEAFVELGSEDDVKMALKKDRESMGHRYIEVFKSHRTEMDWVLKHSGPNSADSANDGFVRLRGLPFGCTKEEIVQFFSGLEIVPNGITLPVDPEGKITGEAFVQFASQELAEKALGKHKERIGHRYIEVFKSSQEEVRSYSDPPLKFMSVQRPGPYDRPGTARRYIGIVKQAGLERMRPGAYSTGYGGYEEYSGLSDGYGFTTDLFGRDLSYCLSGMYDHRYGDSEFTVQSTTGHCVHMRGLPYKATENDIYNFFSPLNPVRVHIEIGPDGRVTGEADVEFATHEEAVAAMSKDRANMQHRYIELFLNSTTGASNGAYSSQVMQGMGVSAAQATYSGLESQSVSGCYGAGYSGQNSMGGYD
Sequence of UniProt P06733 (P06733 whole entry, looked up): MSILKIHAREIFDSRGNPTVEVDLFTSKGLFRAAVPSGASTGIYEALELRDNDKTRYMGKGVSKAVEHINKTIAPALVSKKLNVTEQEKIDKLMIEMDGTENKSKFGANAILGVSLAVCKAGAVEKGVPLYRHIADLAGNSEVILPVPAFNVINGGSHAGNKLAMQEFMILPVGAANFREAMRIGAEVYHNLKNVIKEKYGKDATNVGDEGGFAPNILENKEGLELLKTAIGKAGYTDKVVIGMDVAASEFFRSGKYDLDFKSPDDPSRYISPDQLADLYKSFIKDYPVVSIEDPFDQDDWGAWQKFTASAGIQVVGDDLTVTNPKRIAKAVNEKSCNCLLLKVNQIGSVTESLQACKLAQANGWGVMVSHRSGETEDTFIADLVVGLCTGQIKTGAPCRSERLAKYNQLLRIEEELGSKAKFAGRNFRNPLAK
Sequence of UniProt P13995 (P13995 whole entry, looked up): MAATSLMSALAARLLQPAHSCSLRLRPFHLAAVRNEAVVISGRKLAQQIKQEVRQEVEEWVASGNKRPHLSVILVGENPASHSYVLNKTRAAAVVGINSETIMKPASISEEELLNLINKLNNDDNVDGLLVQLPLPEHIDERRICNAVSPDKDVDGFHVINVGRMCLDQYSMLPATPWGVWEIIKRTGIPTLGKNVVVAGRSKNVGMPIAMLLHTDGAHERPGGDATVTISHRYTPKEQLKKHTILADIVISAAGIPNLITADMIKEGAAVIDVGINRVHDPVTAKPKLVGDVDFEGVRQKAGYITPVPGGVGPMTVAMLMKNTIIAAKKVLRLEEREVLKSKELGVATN
Sequence of UniProt P12277 (P12277 whole entry): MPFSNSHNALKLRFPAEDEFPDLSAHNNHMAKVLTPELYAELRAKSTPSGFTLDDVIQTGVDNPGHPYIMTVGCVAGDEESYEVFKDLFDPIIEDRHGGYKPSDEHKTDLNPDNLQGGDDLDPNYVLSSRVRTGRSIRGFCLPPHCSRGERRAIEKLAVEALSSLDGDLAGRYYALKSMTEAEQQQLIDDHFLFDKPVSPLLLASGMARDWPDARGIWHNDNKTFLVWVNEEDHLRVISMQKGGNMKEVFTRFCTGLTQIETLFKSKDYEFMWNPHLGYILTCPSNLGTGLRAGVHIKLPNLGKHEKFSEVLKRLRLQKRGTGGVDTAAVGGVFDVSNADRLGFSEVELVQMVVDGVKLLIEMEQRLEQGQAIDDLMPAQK
Sequence of UniProt P11274 (P11274 whole entry): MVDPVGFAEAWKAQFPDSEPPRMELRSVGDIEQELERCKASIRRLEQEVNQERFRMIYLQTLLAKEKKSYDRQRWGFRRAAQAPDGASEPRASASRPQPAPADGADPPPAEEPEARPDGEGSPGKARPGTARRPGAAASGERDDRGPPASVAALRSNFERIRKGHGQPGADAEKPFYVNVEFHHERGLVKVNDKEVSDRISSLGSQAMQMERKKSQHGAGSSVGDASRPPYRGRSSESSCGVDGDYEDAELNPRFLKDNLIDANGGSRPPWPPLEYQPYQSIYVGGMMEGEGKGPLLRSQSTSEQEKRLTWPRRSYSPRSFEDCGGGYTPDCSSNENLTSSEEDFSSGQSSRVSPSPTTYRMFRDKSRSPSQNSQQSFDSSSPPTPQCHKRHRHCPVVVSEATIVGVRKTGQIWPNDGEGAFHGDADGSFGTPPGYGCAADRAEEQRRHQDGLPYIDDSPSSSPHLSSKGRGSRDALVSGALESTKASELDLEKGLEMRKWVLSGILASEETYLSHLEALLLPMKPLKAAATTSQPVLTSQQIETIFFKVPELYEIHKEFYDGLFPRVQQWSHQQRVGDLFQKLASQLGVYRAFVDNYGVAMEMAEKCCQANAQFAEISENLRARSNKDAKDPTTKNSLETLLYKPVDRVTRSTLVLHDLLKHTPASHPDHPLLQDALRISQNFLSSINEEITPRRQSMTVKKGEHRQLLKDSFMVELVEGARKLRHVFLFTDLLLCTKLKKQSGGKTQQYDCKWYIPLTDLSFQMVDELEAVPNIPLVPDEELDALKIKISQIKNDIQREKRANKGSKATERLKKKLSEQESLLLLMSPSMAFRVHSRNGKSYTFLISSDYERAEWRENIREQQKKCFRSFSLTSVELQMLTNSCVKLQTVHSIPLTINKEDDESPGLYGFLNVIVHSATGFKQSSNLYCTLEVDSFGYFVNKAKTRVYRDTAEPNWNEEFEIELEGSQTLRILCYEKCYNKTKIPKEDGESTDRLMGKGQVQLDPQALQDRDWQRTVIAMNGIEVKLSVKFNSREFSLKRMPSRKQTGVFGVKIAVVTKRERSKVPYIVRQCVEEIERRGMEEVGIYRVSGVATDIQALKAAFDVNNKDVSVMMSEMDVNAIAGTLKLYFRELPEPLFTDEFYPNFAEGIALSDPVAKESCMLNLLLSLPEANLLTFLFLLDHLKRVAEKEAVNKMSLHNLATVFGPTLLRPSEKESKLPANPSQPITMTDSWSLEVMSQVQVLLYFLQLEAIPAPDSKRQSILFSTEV
Sequence of UniProt P22087 (P22087 whole entry, looked up): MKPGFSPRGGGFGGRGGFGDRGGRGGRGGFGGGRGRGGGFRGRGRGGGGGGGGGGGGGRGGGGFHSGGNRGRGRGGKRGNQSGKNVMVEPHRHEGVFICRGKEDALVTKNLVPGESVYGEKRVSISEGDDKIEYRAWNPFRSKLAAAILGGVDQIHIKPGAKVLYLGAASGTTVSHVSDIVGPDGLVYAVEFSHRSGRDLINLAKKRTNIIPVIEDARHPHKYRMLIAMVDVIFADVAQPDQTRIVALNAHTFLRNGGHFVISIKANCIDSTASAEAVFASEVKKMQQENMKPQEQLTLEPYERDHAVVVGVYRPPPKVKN
Sequence of UniProt P18085 (P18085 whole entry, looked up): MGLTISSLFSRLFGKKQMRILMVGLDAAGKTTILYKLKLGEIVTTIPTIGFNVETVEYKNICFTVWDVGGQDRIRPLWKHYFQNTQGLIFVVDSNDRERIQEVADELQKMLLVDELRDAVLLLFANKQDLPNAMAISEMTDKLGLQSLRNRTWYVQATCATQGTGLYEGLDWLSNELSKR
Sequence of UniProt P00492 (P00492 whole entry, looked up): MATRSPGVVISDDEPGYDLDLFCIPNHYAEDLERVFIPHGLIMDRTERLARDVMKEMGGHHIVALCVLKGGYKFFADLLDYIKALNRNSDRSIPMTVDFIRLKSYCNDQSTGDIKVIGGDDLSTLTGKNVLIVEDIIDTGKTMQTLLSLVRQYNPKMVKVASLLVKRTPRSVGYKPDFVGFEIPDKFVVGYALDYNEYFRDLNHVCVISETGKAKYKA

Target	log2 ratio of iodoacetamide-alkyne labeling
CTSB C319 (UniProt P07858)	0.512 (inactive)
ENO1 C357 (UniProt P06733)	-0.0848 (inactive)
IDH3A C359 (UniProt P50213)	1.05 (active)
RNH1 C75 (UniProt P13489)	0.145 (inactive)
MPI C289 (UniProt P34949)	-0.0268 (inactive)
RANBP2 C1296 (UniProt P49792)	0.543 (inactive)
RPL27A C144 (UniProt P46776)	0.155 (inactive)
APC C1387 (UniProt P25054)	0.256 (inactive)
GART C466 (UniProt P22102)	0.199 (inactive)
EIF2S3 C105 (UniProt P41091)	0.341 (inactive)
RANBP2 C1335 (UniProt P49792)	0.226 (inactive)
VDAC2 C210 (UniProt P45880)	1.39 (active)
MAP1B C1814 (UniProt P46821)	0.438 (inactive)
CAST C408 (UniProt P20810)	1.01 (active)
ADD1 C68 (UniProt P35611)	0.368 (inactive)
SHMT1 C96 (UniProt P34896)	0.0443 (inactive)
ACAA1 C123 (UniProt P09110)	-0.0075 (inactive)
HPRT1 C206 (UniProt P00492)	0.0837 (inactive)
PPP2R1A C377 (UniProt P30153)	0.919 (inactive)

Target	log2 ratio of iodoacetamide-alkyne labeling
FBL C268 (UniProt P22087)	0.27 (inactive)
RPL9 C134 (UniProt P32969)	0.0357 (inactive)
ASS1 C132 (UniProt P00966)	0.124 (inactive)
ARF4 C62 (UniProt P18085)	-0.015 (inactive)
CASP3 C184 (UniProt P42574)	0.259 (inactive)
BCR C395 (UniProt P11274)	1.17 (active)
DNMT1 C1226 (UniProt P26358)	-0.0963 (inactive)
FASN C1127 (UniProt P49327)	0.394 (inactive)
HSPD1 C442 (UniProt P10809)	1.2 (active)
CKB C283 (UniProt P12277)	0.217 (inactive)
TTK C284 (UniProt P33981)	0.53 (inactive)
TMPO C280 (UniProt P42166)	1.09 (active)
MSH2 C333 (UniProt P43246)	1.16 (active)
POLD1 C837 (UniProt P28340)	1.16 (active)
HNRNPF C290 (UniProt P52597)	0.0362 (inactive)
MCM5 C219 (UniProt P33992)	1.34 (active)
MTHFD2 C145 (UniProt P13995)	0.057 (inactive)
LMNA C570 (UniProt P02545)	0.553 (inactive)

Reference: the supplement of paper PMC11006884
